Many of the other results were omitted from the sample, so hits are more common in it than they were.
Tb PYK inh: inhibitors of Trypanosoma brucei pyruvate kinase; Q57TT1; TbPYK enzyme, Kinase-Glo Plus ATP luminescence, 45 min; Potency, µM (top dose mostly 76.8 µM), usual class: inhibitors; actives 0.12% (n = 410,000); AID 624173; further: nearly all actives have a fitted effect of over 50% in size
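Readout: single end-point luminescence (Kinase-Glo Plus, 10 min). Reaction conditions were TbPYK/substrate plus 130 uM ADP, 45 min at RT, pH 7.2 TEA buffer. No-enzyme wells served as controls, and data were normalized before concentration-response fitting.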
CHX counter: counter-screen for Shiga toxin inhibitors: cycloheximide protein synthesis inhibition; cell reporter, cycloheximide protein synthesis inhibition counterscreen; max response, %; actives 12% (n = 300,000); AID 2314; in the data active means max response mostly above about 13%, no sharp cut-off; inactive means mostly below about 14%; further: read at 38.3 µM for the half of the compounds with a filed dose
Giardia FBPA inh: inhibitors of Giardia lamblia fructose-1,6-bisphosphate aldolase | A8B2U2 | purified Giardia FBPA | Potency, µM (titrated, usually from 59.6 µM), hits mostly inhibitors | actives 0.71% (n = 290,000); further: nearly all actives have a fitted effect of over 55% in size
Target sequence (A8B2U2 whole entry, looked up): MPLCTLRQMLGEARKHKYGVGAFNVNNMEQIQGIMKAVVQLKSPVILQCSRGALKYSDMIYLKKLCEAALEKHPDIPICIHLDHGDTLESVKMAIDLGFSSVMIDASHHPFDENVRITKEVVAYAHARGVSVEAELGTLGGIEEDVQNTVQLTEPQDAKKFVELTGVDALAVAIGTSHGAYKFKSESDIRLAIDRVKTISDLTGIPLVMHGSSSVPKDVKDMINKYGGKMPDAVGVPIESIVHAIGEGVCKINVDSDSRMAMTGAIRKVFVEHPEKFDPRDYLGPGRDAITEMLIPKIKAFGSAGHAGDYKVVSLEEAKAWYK
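Giardia FBPA (40 nM reagent) was preincubated 10 min at RT with compound (up to 57.5 uM final), then substrate plus GAPDH/TPI/NAD/arsenate coupling system with diaphorase/resazurin was added; resorufin fluorescence (525/598 nm) was read after 20 min.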
Shiga toxin inh: blocks Shiga toxin action in Vero cells | actives 9.2% (n = 290,000) | AID 2315 | Vero cells, Shiga toxin protein synthesis inhibition reporter | inhibition, % at 38.7 µM; in the data active means inhibition mostly above about 28%, no sharp cut-off; inactive means mostly below about 43%
LmPK inh: blocks Leishmania mexicana pyruvate kinase activity; Q27686; purified LmPK, Kinase-Glo ATP luminescence, 1 h; Potency, µM (top dose mostly 57.5 µM), usual class: inhibitors; actives 0.37% (n = 290,000)
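In 50 mM imidazole pH 7.2 with 7 mM MgCl2, LmPK (0.1 nM) turned over PEP (0.5 mM) and ADP (0.1 mM) for 1 h at room temperature. Luciferase read-out of ATP.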
RE007 growth inh: less growth of the S. pombe RE007 Vpr strain; S. pombe RE007 Vpr strain, BacTiter-Glo ATP luminescence, 24 h; actives 0.21% (n = 360,000); AID 651644; Potency, µM (top dose mostly 92.2 µM), actives largely listed as inhibitors; active means well fitted falling curve with a large enough effect; inconclusive means small, poorly fitted or top-dose-only effect; inactive means no such curve, though single readings can be large or run the other way; further: nearly all actives have a fitted effect of over 50% in size
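Fission yeast strain RE007, carrying one chromosomally integrated HIV-1 vpr copy, was seeded at OD 0.01 in PMG+AL medium with 23 nL pinned compound. After 24 h at 30 °C and 99% humidity, viability was read by BacTiter-Glo luminescence.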
Large screens that a line does not name were inactive; ! = not confirmed by another sample. Unless noted, the call rests on the fitted dose curve; in most records, active means well fitted curve in the direction sought with a large enough effect; inconclusive means small, poorly fitted or top-dose-only effect, or another doubt; inactive means no such curve, though single readings can be large; an effect the other way counts as inactive or inconclusive.

COc1ccc(/C=N/NC(=O)c2ccccc2O)cc1Cn1cc(Cl)cn1	CHX counter 16
O=C(NNC(=S)NC(=O)c1cccnc1)c1ccc(Cl)cc1	CHX counter 19
CC1=C(/C=C/C(C)=C/C=C/C(C)=C/C=C/C=C(C)/C=C/C=C(C)/C=C/C2=C(C)C(=O)C(O)CC2(C)C)C(C)(C)CC(O)C1=O (configuration not stated)	none (no result: Tb PYK inh, CHX counter, Shiga toxin inh, LmPK inh, RE007 growth inh)
Cc1ccc(NC(=O)c2ccc(Cl)c(N3C(=O)C=CC3=O)c2)cc1	Tb PYK inh inconclusive, CHX counter 57, Shiga toxin inh 81, RE007 growth inh inconclusive
COc1ccc2c(c1)cc1c(=O)n(CC(=O)NC3CC3)nc(C)n12	none (no result: CHX counter, Giardia FBPA inh, Shiga toxin inh, LmPK inh, RE007 growth inh)
CCOC(=O)c1c(C)[nH]c(C(=O)OCc2ccccc2)c1C	CHX counter 87, Shiga toxin inh 60 (no result: Giardia FBPA inh)
O=C(Cc1ccccc1[N+](=O)[O-])N1CCN(c2ccc(F)cc2)CC1	none
Cc1cccc2sc(N(CCCN(C)C)C(=O)c3ccc4ncsc4c3)nc12	CHX counter 20, Shiga toxin inh 38
CCOC(=O)c1sc2cccc(F)c2c1N	CHX counter 25.3, Shiga toxin inh 25.1
CC(=O)Nc1ccc(N=NN2CCOCC2)cc1	CHX counter 46, Shiga toxin inh 73
CNC[C@H]1OCc2ccccc2-c2ccccc2C(=O)N([C@H](C)CO)C[C@H]1C	none (no result: CHX counter, Giardia FBPA inh, Shiga toxin inh, LmPK inh)
O=C(Nc1cccc(S(=O)(=O)c2cccc(NC(=O)c3ccco3)c2)c1)c1ccco1	CHX counter 20, Shiga toxin inh 28
O=C(Nc1ccc2c(c1)COC2=O)c1ccc(Cl)c(Cl)c1	CHX counter 34, Shiga toxin inh 71 (no result: Giardia FBPA inh)
CCOC(=O)c1c(C)[nH]c(C)c1C(=O)CN1C(=O)NC2(CCCCCC2)C1=O	none (no result: CHX counter, Giardia FBPA inh, Shiga toxin inh, LmPK inh)
O=C(/C=C/Nc1cccc(C(F)(F)F)c1)c1ccco1	CHX counter 39, Shiga toxin inh 80
Cc1ccc(OCC(=O)OCc2cc(=O)n3nc(-c4cccs4)sc3n2)cc1C	none (no result: CHX counter, Giardia FBPA inh, Shiga toxin inh, LmPK inh, RE007 growth inh)
O=C(NNc1nc2ccccc2s1)C1CC1	none
CCCCNC(=O)C1CCC(Cn2c(=O)c3sccc3n(CC(=O)Nc3ccccc3)c2=O)CC1 (configuration not stated)	none (no result: CHX counter, Giardia FBPA inh, Shiga toxin inh, LmPK inh, RE007 growth inh)
CCOC(=O)c1cn[nH]c1NC(=S)Nc1ccc(Cl)cc1	CHX counter 57.7, Shiga toxin inh 57.9
O=C(Nc1cccnc1)c1ccc(Cl)c(Cl)c1	CHX counter 24 (no result: Shiga toxin inh)
COc1cc(C(=O)NC(=S)Nc2ccc3[nH]c(=O)[nH]c3c2)cc(OC)c1OC	none
CC(=O)N(Cc1ccco1)Cc1cc2cccc(C)c2n2nnnc12	none (no result: Tb PYK inh, RE007 growth inh)
COc1ccc(C2Nc3ccccc3C(=O)N2Cc2ccco2)cc1CN1C(=O)c2ccccc2C1=O (configuration not stated)	Shiga toxin inh 43.0!
COc1ccc(NC(=O)c2cc(C3CCCCN3C(=O)c3cccs3)on2)c(C)c1 (configuration not stated)	none (no result: CHX counter, Giardia FBPA inh, Shiga toxin inh, LmPK inh)
Cc1cc(NC(=O)COc2cccc3cccnc23)no1	CHX counter 33, Giardia FBPA inh inconclusive, Shiga toxin inh active (no result: Tb PYK inh, RE007 growth inh)
O=[N+]([O-])c1cc(/C=N/O)ccc1Oc1ccccc1Cl	CHX counter 53, Shiga toxin inh 50
NC(=O)C1CN(C(=O)c2nn(Cc3ccccc3)c(=O)c3ccccc23)c2ccccc2O1 (configuration not stated)	none (no result: CHX counter, Giardia FBPA inh, Shiga toxin inh, LmPK inh)
CCc1ccc(NC(=O)c2cc(Br)ccc2Br)cc1	none (no result: Tb PYK inh, RE007 growth inh)
COc1cc(/C=C(\C#N)c2nc(-c3cc4ccccc4oc3=O)cs2)ccc1O	none
O=c1[nH]nc(SCc2nc3ccccc3s2)n1C1CC1	CHX counter 52, Shiga toxin inh 103
Cc1ccc(N/C=C/C(=O)c2cccs2)cc1C	CHX counter 31, LmPK inh inconclusive, RE007 growth inh inconclusive
CCOC(=O)Cc1ccc(NC(=O)c2ccccc2Br)cc1	CHX counter 19
COc1ccc(NC(=O)CC2C(=O)N(c3ccc(OC)cc3)C(=S)N2NC(=O)c2cccc(F)c2)cc1 (configuration not stated)	none
CCOC(=S)SCC(=O)Nc1nccs1	none
Cc1cccc(NC(=O)[C@H](Cc2c[nH]c3ccccc23)NC(=O)[C@@H]2Cc3ccccc3CN2)c1	CHX counter 14, Giardia FBPA inh inconclusive
COc1ccc(CNC(=O)Cn2ccc3cc(S(=O)(=O)N4CCCCCC4)ccc32)cc1OC	none (no result: CHX counter, Giardia FBPA inh, Shiga toxin inh, LmPK inh, RE007 growth inh)
CC(=O)c1c(C)[nH]c(C(=O)Nc2nc(-c3ccc(-c4ccccc4)cc3)cs2)c1C	Shiga toxin inh 64 (no result: RE007 growth inh)
C=C/C(=C\C)C[C@@H](CC(=O)N[C@@H](CCC(=O)O)CC(=O)O)NC(=O)[C@@H]1CNCC[C@H]1NC(=O)C[C@@H](NC(=O)C[C@H](Cc1ccccc1)NC(=O)[C@@H]1CCCC[C@H]1N)C(C)C	none (no result: Tb PYK inh, CHX counter, Shiga toxin inh, LmPK inh, RE007 growth inh)
COCCNC(=O)C(c1cccnc1)N(Cc1ccccc1)C(=O)Cn1nnc2ccccc21 (configuration not stated)	CHX counter 29, Shiga toxin inh 94
Fc1ccc(SCCc2ccccn2)cc1	CHX counter 52, Shiga toxin inh 72, LmPK inh inconclusive

Source: PubChem BioAssay
